# Reference: PubChem BioAssay (EPA / NIEHS)
# Calls of active or inactive are those of the source. Rule for the calls: active = hit-call score of the fitted dose curve at least 0.9, where 1 is the maximum; inactive = score below 0.9.
# Experiment: CCTE_Mundy_HCI_hNP1_Casp3_7: CCTE's Caspase-Glo 3/7 Assay in human neuroprogenitor cells for Apoptosis, Mundy Lab (AID 2284240)
# Experimental: CCTE_Mundy_HCI_hNP1_Casp3_7 is a multiplexed, cell-based-readout assay that uses neural stem cells derived from a neuroepithelial cell lineage of WA09 embryonic cells with measurements taken at […] after chemical dosing in a microplate: 96-well plate.CCTE_Mundy_HCI_hNP1_Casp3_7 is one component of the CCTE_Mundy_HCI_hNP1_Casp3_7 assay. It measures apoptosis related to caspase activation using Luminescent Reporter.Data from the assay component CCTE_Mundy_HCI_hNP1_Casp3_7 was analyzed at the endpoint CCTE_Mundy_HCI_hNP1_Casp3_7_gain in the positive analysis fitting direction relative to DMSO as the negative control and baseline of activity. Using a type of viability reporter, gain -of-signal activity can be used to understand viability effects.
# Human neural progenitor cells (hNP1) were obtained as cryopreserved cells from ArunA Biomedical, Athens Georgia. Cells are plated on pre-coated poly-L-ornithine/laminin clear bottom and opaque 96 well plates (day 0). Plates are placed in a 37 °C, 5% CO2 incubator for 40 to 44 hours at which time plates are removed from the incubator and 10 uL of a freshly made chemical solution is added to each well. Apoptosis was measured based on detection of activated caspase-3/7 using the Caspase-Glo 3/7 assay kit (Promega). Twenty-four hours after chemical treatment, 50ul of Caspase-Glo 3/7 assay buffer was added to each well and the plate incubated for 30min at room temperature. Luminescence was then recorded in each well using a FLUOstar Optima plate reader.
Compound,outcome,AC50
CCOP(=S)(OCC)SCSC(C)(C)C,inactive,
CO/C=C(/C(=O)OC)c1ccccc1COc1cccc(C(F)(F)F)n1,,21.7 µM (active)
ClC1=C(Cl)[C@]2(Cl)[C@@H]3[C@@H](Cl)[C@H]4O[C@H]4[C@@H]3C1(Cl)C2(Cl)Cl,,30.3 µM (active)
ClC1=C(Cl)[C@]2(Cl)[C@@H]3[C@@H]4C[C@@H]([C@H]5O[C@@H]45)[C@@H]3[C@@]1(Cl)C2(Cl)Cl,,15 µM (active)
O=S(=O)(O)C(F)(F)C(F)(F)C(F)(F)C(F)(F)F,inactive,
C=CC(N)=O,inactive,
O=S(=O)(O)C(F)(F)C(F)(F)C(F)(F)C(F)(F)C(F)(F)C(F)(F)F,inactive,
O=C(O)C(F)(F)C(F)(F)C(F)(F)C(F)(F)C(F)(F)C(F)(F)C(F)(F)C(F)(F)C(F)(F)F,inactive,
COc1ccc(O)c(C(C)(C)C)c1,inactive,
NS(=O)(=O)C(F)(F)C(F)(F)C(F)(F)C(F)(F)C(F)(F)C(F)(F)C(F)(F)C(F)(F)F,inactive,
